Source: PubChem BioAssay
Active and inactive are the calls of the source. How the calls were made is not given here.

biological target: Pantothenate synthetase (Mycobacterium tuberculosis (strain ATCC 25618 / H37Rv)) (UniProt P9WIL5); experiment: Recombinant Mtb pantothenate synthetase (PanC) inhibitors, coupled enzyme, confirmatory (AID 375); conditions: coupled enzyme assay; at 10 µM, stronger effect = higher value;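 further: 0% = full reaction with vehicle and 100% = no enzyme background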
Sequence (P9WIL5 whole entry, looked up): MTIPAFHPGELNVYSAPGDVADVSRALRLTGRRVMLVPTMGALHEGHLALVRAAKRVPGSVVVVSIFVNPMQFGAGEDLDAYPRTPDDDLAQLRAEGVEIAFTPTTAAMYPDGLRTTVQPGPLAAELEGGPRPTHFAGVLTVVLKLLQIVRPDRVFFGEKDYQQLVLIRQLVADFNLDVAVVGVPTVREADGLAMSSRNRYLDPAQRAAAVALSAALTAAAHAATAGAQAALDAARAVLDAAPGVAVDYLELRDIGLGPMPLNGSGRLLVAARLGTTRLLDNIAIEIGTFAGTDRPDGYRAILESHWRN

Q: For `CCOC(=O)Cc1csc(/C(=N/O)C(N)=O)n1`, which inhibition is on record?
A: 3% (inactive)

Q: For `CC(=O)c1c(C)nn(C(C)CC(=O)O)c1C` (stereo not given), which inhibition is on record?
A: 0% (inactive)

Q: With `Cc1ccc2c(c1)N(CC(=O)N1CCCCC1c1cccnc1)C(=O)CO2` (stereo not given) as the molecule, how does the inhibition read?
A: 0% (inactive)

Q: How did the inhibition turn out when `COc1cccc(-c2csc3nc[nH]c(=O)c23)c1` was run?
A: 3% (inactive)

Q: `NC(=O)C1CCN(c2nc(-c3ccccc3)nc3ccccc23)CC1` was tested. Which inhibition did it give?
A: 0% (inactive)

Q: Which inhibition does the source give for `CCOc1ccc(-c2nc(C#N)c(N3CCCCCC3)o2)cc1` here?
A: 4% (inactive)

Q: With `Cc1ccc(OCC(O)Cn2c(NCCc3ccccc3)nc3c2c(=O)[nH]c(=O)n3C)cc1` (stereo not given) as the molecule, how does the inhibition read?
A: 0% (inactive)

Q: For `Cc1nn(-c2ccc(Cl)cc2)c2sc(C(=O)N3CCN(c4ccccn4)CC3)cc12`, which inhibition is on record?
A: 4% (inactive)

Q: With `O=C1NC(=O)C(CC(=O)N(c2ccccc2)C2(C(=O)NC3CCCC3)CCCCC2)N1` (stereo not given) as the molecule, how does the inhibition read?
A: 2% (inactive)

Q: For `Cc1nc2c(-c3ccccc3)c(C)nn2c(C)c1CCC(=O)NCc1ccco1`, which inhibition is on record?
A: 2% (inactive)

Q: `Cc1ccc(S(=O)(=O)NCCC(=O)OCn2nnc3ccccc3c2=O)cc1` was tested. Which inhibition did it give?
A: 1% (inactive)

Q: With `Cn1cc(-c2nc3ccccc3[nH]2)c2ccccc21` as the molecule, how does the inhibition read?
A: 4% (inactive)

Q: For `CC1CC(=O)C2=C(C1)OC(N)=C(C#N)C2c1coc2ccccc2c1=O` (stereo not given), which inhibition is on record?
A: 6% (inactive)

Q: `O=S(c1ccsc1)c1ccsc1` was tested. Which inhibition did it give?
A: 0% (inactive)

Q: How did the inhibition turn out when `CCOC(=O)c1ccc(N(CC(=O)NC2CCCC2)C(=O)CNC(=O)c2ccco2)cc1` was run?
A: 6% (inactive)

Q: `Cc1ccc2c(Cl)cc(Cl)c(OCc3c(C)noc3C)c2n1` was tested. Which inhibition did it give?
A: 0% (inactive)

Q: Which inhibition does the source give for `O=C(NCC1CCCO1)c1ccc(N2CCCCC2)nc1` (stereo not given) here?
A: 0% (inactive)

Q: How did the inhibition turn out when `COc1cc(C)nc(NS(=O)(=O)c2ccc(C)cc2)n1` was run?
A: 5% (inactive)

Q: For `COCCNC(=O)C(c1ccc(C)o1)N(Cc1ccc(OC)cc1)C(=O)Cn1nnc2ccccc21` (stereo not given), which inhibition is on record?
A: 1% (inactive)

Q: For `Cn1c(=O)cc(OCCCC(=O)N2CCCCC2)c2ccccc21`, which inhibition is on record?
A: 0% (inactive)

Q: With `CC1=C(C(=O)OC2CCCCC2)C(c2ccc(C)o2)C2=C(CC(C)(C)CC2=O)N1` (stereo not given) as the molecule, how does the inhibition read?
A: 0% (inactive)

Q: How did the inhibition turn out when `CCc1ccc(CCC(=O)Nc2ccc(C)c(C)c2)o1` was run?
A: 4% (inactive)

Q: Which inhibition does the source give for `Cc1cc(C(=O)CN2C(=O)c3ccccc3C2=O)c(C)n1Cc1cccs1` here?
A: 0% (inactive)

Q: For `N#CC1=C(N)S[C@H](C(=O)C23CC4CC(CC(C4)C2)C3)[C@H]1c1ccncc1`, which inhibition is on record?
A: 0% (inactive)

Q: How did the inhibition turn out when `CCn1c(CC(=O)Nc2cccc(OC)c2)nnc1SCC(=O)Nc1nccs1` was run?
A: 0% (inactive)

Q: Which inhibition does the source give for `COc1ccc(-n2cnnc2SCCC#N)cc1` here?
A: 0% (inactive)

Q: With `O=C(CN1c2cccc3cccc(c23)S1(=O)=O)N1CCOCC1` as the molecule, how does the inhibition read?
A: 0% (inactive)

Q: How did the inhibition turn out when `Nc1cccc2c1C(=O)N(c1ccccc1)C2=O` was run?
A: 0% (inactive)

Q: How did the inhibition turn out when `Cc1ccc(-c2nnc(N3CCN(C(=O)CN4C(=O)c5ccccc5C4=O)CC3)c3ccccc23)cc1` was run?
A: 0% (inactive)

Q: Which inhibition does the source give for `COc1cc(NC(=O)c2cccs2)cc(OC)c1` here?
A: 0% (inactive)

Q: For `O=C(CN1C(=O)c2ccccc2S1(=O)=O)NCc1ccccn1`, which inhibition is on record?
A: 0% (inactive)

Q: Which inhibition does the source give for `Cn1cnnc1SCC(=O)Nc1sc2c(c1C#N)CCCCC2` here?
A: 1% (inactive)

Q: How did the inhibition turn out when `CCOC(=O)c1cc(-c2ccc(Cl)s2)nc2c1c(C)nn2C` was run?
A: 0% (inactive)

Q: With `CC(=O)C1=C(C)NC(SCSc2ccccc2)=C(C#N)C1c1cccnc1` (stereo not given) as the molecule, how does the inhibition read?
A: 4% (inactive)

Q: `CC(=O)N1CCc2cc(S(=O)(=O)CCC(=O)N3CCN(C(=O)c4ccco4)CC3)ccc21` was tested. Which inhibition did it give?
A: 6% (inactive)

Q: Which inhibition does the source give for `Cc1cc(C)c(C)c(S(=O)(=O)Nc2ccc(O)cc2)c1C` here?
A: 10% (inactive)

Q: Which inhibition does the source give for `CCn1cc(C(=O)NCCC2=CCCCC2)c(=O)c2cc(S(=O)(=O)N(C)C)ccc21` here?
A: 0% (inactive)

Q: Which inhibition does the source give for `CN1CCN(S(=O)(=O)c2ccc(NC(=O)Nc3cccc(Cl)c3)cc2)CC1` here?
A: 1% (inactive)

Q: Which inhibition does the source give for `Cn1nc(C(=O)N2CCOCC2)c2ccccc2c1=O` here?
A: 0% (inactive)

Q: With `Cc1cc(=O)n2nc(-c3ccccc3)sc2n1` as the molecule, how does the inhibition read?
A: 0% (inactive)
